From PubChem
Rows were chosen to be rich in hits. Some 21% of all compounds tested hit in one or more screens of this group.
RORgamma inh: inhibitors of mouse ROR gamma transcriptional activity; P51450; Drosophila S2 Gal4-RORgamma UAS-luciferase reporter, 20 h; Potency, µM (doses to about 53.6 µM), inactives show top-dose activity change, negative = inhibition, actives largely listed as inhibitors; hit rate 5.4% among 310,000; AID 2551; further: potency means the concentration at half of the fitted maximal effect; nearly all actives have a fitted effect of over 60% in size
Target sequence (P51450 whole entry, looked up, the tested form may be a part): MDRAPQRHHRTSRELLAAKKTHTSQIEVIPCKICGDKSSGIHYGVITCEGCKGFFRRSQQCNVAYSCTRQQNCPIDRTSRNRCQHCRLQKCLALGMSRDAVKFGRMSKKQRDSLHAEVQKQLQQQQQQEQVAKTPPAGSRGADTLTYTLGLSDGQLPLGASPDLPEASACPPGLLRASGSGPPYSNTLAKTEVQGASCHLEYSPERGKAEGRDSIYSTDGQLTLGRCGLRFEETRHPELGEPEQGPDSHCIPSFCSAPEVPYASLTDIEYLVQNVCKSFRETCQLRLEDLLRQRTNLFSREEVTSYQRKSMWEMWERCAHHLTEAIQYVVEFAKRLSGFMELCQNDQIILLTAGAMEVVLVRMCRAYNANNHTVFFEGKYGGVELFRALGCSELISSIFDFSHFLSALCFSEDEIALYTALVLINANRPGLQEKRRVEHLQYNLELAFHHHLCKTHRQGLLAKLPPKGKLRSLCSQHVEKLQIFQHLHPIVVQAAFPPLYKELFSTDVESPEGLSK
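Stable Schneider cell line, Gal4 DNA-binding domain fused to ROR gamma, UAS-luciferase. Cmpd 1 hr RT → CuSO4 700 uM final → 20 hr RT → luciferase reagent 10 min → luminescence.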
VP16 counter: inhibits Gal4-VP16 luciferase reporter, ROR gamma counter-screen; AID 2546; Drosophila S2 Gal4-VP16 UAS-luciferase, luminescence, 20 h; Potency, µM (series often up to 53.6 µM), without a hit: at the highest dose activity, negative = inhibition, hits mostly inhibitors; hit rate 3.5% among 310,000;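 further: Gal4-VP16 expression switched on by copper sulfate through the metallothionein promoter; potency means the concentration at half of the fitted maximal effect; nearly all actives have a fitted effect of over 50% in size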
TDP1 cell noCPT: qHTS for Inhibitors of human tyrosyl-DNA phosphodiesterase 1 (TDP1): qHTS in cells in absence of CPT; hit rate 15% among 420,000; Potency, µM (titrated, usually from 46.2 µM), for the others: top-dose activity change, negative = growth inhibition, hits mostly inhibitors; DT40 Tdp1-/- hTDP1 cells, no CPT, ATP luminescence, 48 h; AID 686978, 2013; further: potency means the concentration at half of the fitted maximal effect; nearly all actives have a fitted effect of over 55% in size
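Seeded 400 DT40-hTDP1 cells/well (vehicle DMSO, no 20 nM CPT); pinned compounds; ≥48 hr at 37 °C; CellTiter-Glo luminescence as viability measure.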
TDP1 cell CPT: DT40-hTDP1 cell growth loss with CPT | Potency, µM (titrated, usually from 46.2 µM), for the others: at the top dose activity change, negative = growth inhibition, usual class: inhibitors | chicken DT40 Tdp1-/-;hTDP1 cells + 20 nM CPT, ATP luminescence, 48 h | hit rate 12% among 420,000 | AID 686979; further: potency means the concentration at half of the fitted maximal effect; nearly all actives have a fitted effect of over 55% in size
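Chicken DT40 Tdp1-/- cells stably complemented with human TDP1 were seeded at 400 cells/well in medium containing 20 nM camptothecin, exposed to pin-transferred compounds, and grown at 37 °C for at least 48 hr. Viability was read as ATP luminescence.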
IL-1B inflam inh: blocks inflammasome-driven IL-1 beta release | THP-1 LPS/ATP IL-1B secretion, AlphaLISA, 16 h; stronger effect = lower value | hit rate 4.7% among 360,000 | activity change, % at 57.5 µM; in the data active means activity change below about -50%; inconclusive means mostly about -30% to -49%
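Secreted IL-1B measured by AlphaLISA bead assay after 16 h compound exposure of THP-1 cells; compounds (final up to 57.5 uM) added 1 h before LPS (250 ng/mL) and ATP (1.25 mM) stimulation; lower signal means less secretion.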
ELG1 repair inh: inhibitors of ELG1-dependent DNA repair in HEK293T cells. HEK293T ELG1-luciferase reporter, luminescence, 16 h; DNA damage induced by 5-fluorouridine. Potency, µM (doses to about 46.1 µM), for inactives: top-dose activity change, negative = inhibition, most hits filed as inhibitors. hit rate 2.3% among 330,000. AID 504467; further: potency means the concentration at half of the fitted maximal effect; nearly all actives have a fitted effect of over 55% in size
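HEK293T cells expressing luciferase-tagged ELG1 (2,000/well) received 5-Fluorouridine plus compound or DMSO for 16 hr at 37 °C. Luciferase was read by ONE-Glo luminescence after 30 min at room temperature.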
Starred values were filed as active, the others as inactive. Unless noted, the call rests on the fitted dose curve; in most records, active means well fitted curve in the direction sought with a large enough effect; inconclusive means small, poorly fitted or top-dose-only effect, or another doubt; inactive means no such curve, though single readings can be large; an effect the other way counts as inactive or inconclusive. On the % scale 0 is the no-effect control and ±100 the full control effect.

For CCn1c2ccccc2c2cc(NC(=O)c3cccc(OC)c3)ccc21 the results were RORgamma inh inconclusive, VP16 counter -0.6%, TDP1 cell noCPT 7.94µM*, TDP1 cell CPT 8.91µM*, IL-1B inflam inh inconclusive and ELG1 repair inh -9.3%.
For Cc1ccc(C)c(N2CCN(C(=O)c3csc4ccccc34)CC2)c1 the results were RORgamma inh inconclusive, VP16 counter -21.7%, TDP1 cell noCPT inconclusive, TDP1 cell CPT inconclusive, IL-1B inflam inh inconclusive and ELG1 repair inh -28.1%.
`C=CCNC(=S)N/N=C(\C)c1ccc(OC)cc1` gave RORgamma inh 0.708µM*, VP16 counter 1.12µM*, TDP1 cell noCPT inconclusive, TDP1 cell CPT inconclusive, IL-1B inflam inh -4.9 and ELG1 repair inh inconclusive.
Screening Cc1ccnc(NC(=S)N2CCN(c3cccc(C(F)(F)F)c3)CC2)c1 returned RORgamma inh 0.316µM*, VP16 counter 0.562µM*, TDP1 cell noCPT inconclusive, TDP1 cell CPT inconclusive, IL-1B inflam inh -88.3* and ELG1 repair inh 13.3%.
`COC(=O)c1ccc(CSc2c(C(C)C)cnc3c2c(=O)n(C)c(=O)n3C)cc1` gave TDP1 cell noCPT 23.1µM* and TDP1 cell CPT inconclusive.
For O=C(c1ccco1)N1CCN(Cc2cn[nH]c2-c2cccc3ccccc23)CC1 the results were RORgamma inh 5.0%, VP16 counter -0.2%, TDP1 cell noCPT 23.1µM*, TDP1 cell CPT inconclusive, IL-1B inflam inh -16.3 and ELG1 repair inh 1.9%.
For O=C(NCc1cc(C(F)(F)F)cc(C(F)(F)F)c1)C1CC(c2ccccc2F)=NO1 (stereo not given) the results were TDP1 cell noCPT inconclusive, TDP1 cell CPT inconclusive and IL-1B inflam inh -18.7.
Screening Cc1ccc2c(Cl)cc(Cl)c(OCC(=O)NC(=O)NCc3ccco3)c2n1 returned RORgamma inh 10µM*, VP16 counter -18.0%, TDP1 cell noCPT inconclusive, TDP1 cell CPT inconclusive, IL-1B inflam inh -13.8 and ELG1 repair inh inconclusive.
Cc1ccc2ccccc2c1C(O)c1ncc(-c2ccccc2)[nH]1 (stereo not given) was read as TDP1 cell noCPT inconclusive, TDP1 cell CPT inconclusive and IL-1B inflam inh 6.5.
Screening CC(C)Nc1nnc(SCC(=O)Nc2ccc3c(c2)C(=O)c2ccccc2C3=O)s1 returned RORgamma inh -44.9%, VP16 counter -8.8%, TDP1 cell noCPT 18.4µM*, TDP1 cell CPT inconclusive, IL-1B inflam inh -10.7 and ELG1 repair inh inconclusive.
COc1ccc(NC(=O)CCc2nnc3ccc(N4CCN(c5cccc(OC)c5)CC4)nn23)cc1 was read as RORgamma inh 16.8%, VP16 counter 5.2%, TDP1 cell noCPT 14.6µM*, TDP1 cell CPT inconclusive, IL-1B inflam inh -1.2 and ELG1 repair inh inconclusive.
`CCCc1cc(=O)oc2cc(C)cc(OCC(=O)NCCN3CCOCC3)c12` gave RORgamma inh -4.4%, VP16 counter 1.9%, TDP1 cell noCPT 8.7%, TDP1 cell CPT -17.0%, IL-1B inflam inh -18.7 and ELG1 repair inh 4.2%.
Screening CNC(=O)c1nnsc1S(=O)c1ccc(Cl)cc1 (stereo not given) returned RORgamma inh 1.26µM*, VP16 counter 5.01µM*, TDP1 cell noCPT 0.651µM*, TDP1 cell CPT 0.411µM*, IL-1B inflam inh -105.4* and ELG1 repair inh inconclusive.
`CC(C)(C)C(=O)NC(=S)Nc1ccccc1N1CCCC1` gave RORgamma inh 19.6%, VP16 counter inconclusive, TDP1 cell noCPT -18.4%, TDP1 cell CPT -7.2%, IL-1B inflam inh 40.0 and ELG1 repair inh 6.0%.
For COc1ccccc1N1CCN(C(=O)c2ccc(-c3ccc(Cl)cc3)o2)CC1 the results were TDP1 cell noCPT 2.31µM*, TDP1 cell CPT 3.66µM*, IL-1B inflam inh 41.1 and ELG1 repair inh inconclusive.
Screening O=C(N/N=C/c1ccc(OC(=O)c2ccccc2Cl)cc1)c1ccccn1 returned RORgamma inh -29.0%, VP16 counter -4.3%, TDP1 cell noCPT -19.6%, TDP1 cell CPT -2.3%, IL-1B inflam inh 6.9 and ELG1 repair inh inconclusive.
`Cc1nc(C)c(-c2csc(Nc3ccccn3)n2)s1` gave RORgamma inh inconclusive, VP16 counter -5.6%, TDP1 cell noCPT inconclusive, TDP1 cell CPT -59.5%, IL-1B inflam inh 0.0 and ELG1 repair inh inconclusive.
Screening COc1ccc(C(C(=O)NCC2CCCO2)N(C(=O)c2snc(C(N)=O)c2N)c2ccccc2)cc1OC (stereo not given) returned RORgamma inh -1.8%, VP16 counter 0.8%, TDP1 cell noCPT -19.6%, TDP1 cell CPT -7.9%, IL-1B inflam inh 2.7 and ELG1 repair inh -15.1%.
`COC(=O)c1ccccc1NC(=O)CCc1c(C)nc2c(c(C)nn2-c2ccccc2)c1C` gave TDP1 cell noCPT -8.3% and TDP1 cell CPT 2.4%.
Screening O=c1[nH]c(C2CCCCC2)nc2ccccc12 returned RORgamma inh 19.5%, VP16 counter 2.3%, TDP1 cell noCPT 0.3%, TDP1 cell CPT -27.2%, IL-1B inflam inh 7.8 and ELG1 repair inh -0.1%.
CCc1nc(NCC2CCCO2)c(C#N)c2c1COC(C)(C)C2 (stereo not given) was read as RORgamma inh inconclusive, VP16 counter -1.0%, TDP1 cell noCPT -10.2%, TDP1 cell CPT inconclusive, IL-1B inflam inh -17.2 and ELG1 repair inh inconclusive.
For Cc1ccc(CN=c2c([N+](=O)[O-])nn(-c3ccc(Cl)cc3)n2O)cc1 the results were RORgamma inh -19.6%, VP16 counter -10.5%, TDP1 cell noCPT inconclusive, TDP1 cell CPT inconclusive, IL-1B inflam inh -8.4 and ELG1 repair inh inconclusive.
NC(=O)c1ccccc1OCC(=O)N1CCCC1c1ccc2c(c1)OCCCO2 (stereo not given) was read as TDP1 cell noCPT inconclusive, TDP1 cell CPT inconclusive, IL-1B inflam inh 10.3 and ELG1 repair inh 27.3%.
`CCCCC[C@@H](C)N1C[C@H](COCc2ccccc2)Oc2cc(N3CCC[C@H]3COC)ccc2S1(=O)=O` gave TDP1 cell noCPT 6.51µM*, TDP1 cell CPT 5.8µM* and IL-1B inflam inh 2.5.
`Cc1c(C(=O)N2CCOc3ccccc3C2)sc2ncnc(NCCCN3CCOCC3)c12` gave TDP1 cell noCPT -6.6% and TDP1 cell CPT -0.6%.
`COc1cc(NS(=O)(=O)c2c(C)oc3c(F)c(F)c(F)c(F)c23)cc(OC)c1OC` gave RORgamma inh 82.4%, VP16 counter inconclusive, TDP1 cell noCPT 18.4µM*, TDP1 cell CPT 23.1µM*, IL-1B inflam inh 15.8 and ELG1 repair inh -9.7%.
